36 compounds from PubChem BioAssay (Tox21) can be followed below.

Values joined by “and” are separate entries in the source; they are usually repeats but may differ in a detail not shown here. Equal values may be shown once. Results filed as inconclusive are left out. Active and inactive are the calls of the source. Calls follow the shape of the dose curve; as a rule, active = well fitted curve in the direction sought with a large enough effect in the repeat runs; inconclusive = weak or mixed curves; inactive = no such curve, though single readings can be large; an effect the other way counts as inactive or inconclusive.

In assay [1] the target is Cytochrome P450 1A2 (Homo sapiens) (UniProt P05177). The assay is described as follows: Cytochrome P450 Family 1 Subfamily A Member 2 (CYP1A2) small molecule antagonists: luciferase reporter qHTS assay (AID 1671199). The procedure, abridged:
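P450-Glo CYP1A2 enzyme–proluciferin substrate mix with compound 10 min at room temperature, then NADPH regeneration 1 h at room temperature. Luciferin detection reagent added, luminescence read after 20 min; furafylline positive control.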
On the technique in general: A reporter such as luciferase makes a cellular process visible.

For assay [2], the target named is Voltage-gated inwardly rectifying potassium channel KCNH2 (Homo sapiens) (UniProt Q12809). Briefly: Human Ether-a-go-go-Related Gene (hERG) channel small molecule antagonists: fluorescence cell-based qHTS assay (AID 1671200). An outline of the steps:
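Channel function was assessed by thallium flux. Cells seeded the previous day and kept at 37 C took up FluxOR II dye over 1 h in the dark at room temperature, then sat another 10 min before stimulation.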
On the technique in general: The hERG channel carries a current that helps repolarise heart muscle cells.

Assay [3] deals with Cytochrome P450 3A4 (Homo sapiens) (UniProt P08684). Briefly: Cytochrome P450 Family 3 Subfamily A Member 4 (CYP3A4) small molecule antagonists: luciferase reporter qHTS assay (AID 1671201). The procedure, abridged: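 Compounds in DMSO were pin-transferred onto CYP3A4 enzyme-substrate mix and held 10 min at room temperature. NADPH regenerating solution started the reaction for 1 h; luciferin detection reagent stopped it, and luminescence was read after 20 min.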
Chain of Cytochrome P450 3A4 (Homo sapiens) (P08684 whole entry, looked up): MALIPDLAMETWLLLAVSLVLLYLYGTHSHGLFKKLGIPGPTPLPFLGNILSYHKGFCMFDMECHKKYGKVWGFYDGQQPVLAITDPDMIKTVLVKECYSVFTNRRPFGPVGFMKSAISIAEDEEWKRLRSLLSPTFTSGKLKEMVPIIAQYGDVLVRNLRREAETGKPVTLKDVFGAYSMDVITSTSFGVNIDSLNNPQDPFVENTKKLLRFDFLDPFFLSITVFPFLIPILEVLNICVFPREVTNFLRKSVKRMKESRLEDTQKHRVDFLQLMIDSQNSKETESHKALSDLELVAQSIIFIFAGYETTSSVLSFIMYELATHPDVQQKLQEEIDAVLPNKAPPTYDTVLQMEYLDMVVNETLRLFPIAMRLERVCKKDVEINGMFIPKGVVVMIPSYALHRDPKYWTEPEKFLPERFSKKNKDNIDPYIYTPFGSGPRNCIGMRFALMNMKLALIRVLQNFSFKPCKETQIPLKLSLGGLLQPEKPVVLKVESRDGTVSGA
Also: nearly all actives have a fitted effect of over 50% in size.
Potency is read from the fitted curve at half-maximal effect.

Chain of Voltage-gated inwardly rectifying potassium channel KCNH2 (Homo sapiens) (Q12809 whole entry, looked up): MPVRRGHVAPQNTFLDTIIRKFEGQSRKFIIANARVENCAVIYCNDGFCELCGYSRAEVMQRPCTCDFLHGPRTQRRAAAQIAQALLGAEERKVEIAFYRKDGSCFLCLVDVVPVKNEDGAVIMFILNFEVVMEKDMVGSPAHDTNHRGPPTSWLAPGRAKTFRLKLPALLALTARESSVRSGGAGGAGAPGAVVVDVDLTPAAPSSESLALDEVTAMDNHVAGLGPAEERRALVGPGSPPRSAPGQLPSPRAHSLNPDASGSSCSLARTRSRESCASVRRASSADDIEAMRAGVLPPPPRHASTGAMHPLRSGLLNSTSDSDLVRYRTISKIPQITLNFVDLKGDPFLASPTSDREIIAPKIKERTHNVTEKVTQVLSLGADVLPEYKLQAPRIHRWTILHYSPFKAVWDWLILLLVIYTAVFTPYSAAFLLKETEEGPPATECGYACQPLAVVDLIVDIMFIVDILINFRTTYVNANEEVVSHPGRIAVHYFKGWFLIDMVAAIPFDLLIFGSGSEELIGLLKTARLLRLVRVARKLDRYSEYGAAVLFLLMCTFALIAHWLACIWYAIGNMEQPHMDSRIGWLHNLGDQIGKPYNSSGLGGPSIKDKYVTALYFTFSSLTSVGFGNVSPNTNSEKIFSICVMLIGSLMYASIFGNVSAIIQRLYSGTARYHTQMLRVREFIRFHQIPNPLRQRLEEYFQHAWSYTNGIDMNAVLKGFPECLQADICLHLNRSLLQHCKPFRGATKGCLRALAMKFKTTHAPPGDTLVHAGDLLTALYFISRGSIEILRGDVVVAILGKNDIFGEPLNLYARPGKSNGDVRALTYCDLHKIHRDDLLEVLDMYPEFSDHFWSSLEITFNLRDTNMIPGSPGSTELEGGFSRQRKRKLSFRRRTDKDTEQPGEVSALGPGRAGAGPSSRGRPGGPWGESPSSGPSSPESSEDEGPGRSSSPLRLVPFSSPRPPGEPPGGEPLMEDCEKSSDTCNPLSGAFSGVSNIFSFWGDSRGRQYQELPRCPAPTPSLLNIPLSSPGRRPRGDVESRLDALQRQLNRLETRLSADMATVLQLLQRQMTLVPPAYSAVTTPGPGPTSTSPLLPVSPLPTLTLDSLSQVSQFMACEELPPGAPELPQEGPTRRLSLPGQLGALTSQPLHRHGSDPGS
Chain of Cytochrome P450 1A2 (Homo sapiens) (P05177 whole entry, looked up): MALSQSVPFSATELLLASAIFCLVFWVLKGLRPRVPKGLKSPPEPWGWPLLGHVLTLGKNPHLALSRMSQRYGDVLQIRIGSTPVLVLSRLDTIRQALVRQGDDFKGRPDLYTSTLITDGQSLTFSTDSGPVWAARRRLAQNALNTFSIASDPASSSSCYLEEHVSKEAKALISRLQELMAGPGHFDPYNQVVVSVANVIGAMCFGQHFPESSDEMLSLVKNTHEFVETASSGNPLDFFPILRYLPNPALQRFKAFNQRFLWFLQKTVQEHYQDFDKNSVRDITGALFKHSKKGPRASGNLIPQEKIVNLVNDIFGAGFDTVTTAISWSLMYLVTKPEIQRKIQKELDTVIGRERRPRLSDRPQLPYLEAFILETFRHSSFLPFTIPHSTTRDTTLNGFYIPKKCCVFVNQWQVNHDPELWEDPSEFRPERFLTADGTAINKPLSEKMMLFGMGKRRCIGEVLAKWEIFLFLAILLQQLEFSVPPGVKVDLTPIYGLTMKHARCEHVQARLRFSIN

In the case of `CCOC(=O)C(C)C(C)=O` (stereo not drawn), the Potency in assay [1] was 35.8 µM (active). In addition, the Potency result in assay [2] and in assay [3] was “inactive” throughout.
As for `CCCCCCCCCCCCc1ccccc1O`, the Potency in assay [1] was 35.1 µM (active) and 31.7 µM (active); in assay [3], 31.3 µM (active) and 63.3 µM (active). In addition, in assay [2], the Potency entry was “inactive”.
Turning to `CNC1(C)C2CCC(C2)C1(C)C` (stereo not drawn), the Potency entry in assay [1], in assay [2] and in assay [3] was “inactive” throughout.
Take `C#CC(C)(CC)OC(=O)c1ccccc1C(=O)O` (stereo not drawn): the Potency entry in assay [1], in assay [2] and in assay [3] was “inactive” throughout.
`O=C(O)Cn1cnnn1`: the Potency entry in assay [1], in assay [2] and in assay [3] was “inactive” throughout.
Consider `CC(COc1ccccc1)N(CCCl)Cc1ccccc1` (stereo not drawn), for which the Potency entry in assay [1] and in assay [3] was “inactive” each time. The Potency in assay [2] was 19.7 µM (active) and 24.5 µM (active).
As for `O=C(Oc1ccccc1)c1ccccc1O`, the Potency in assay [1] is 35.7 µM (active) and 35.6 µM (active) and 28.8 µM (active). Also, the Potency entry in assay [2] and in assay [3] was “inactive” throughout.
As for `CCC(CO)(CO)COCC(CC)(CO)CO`, the Potency result in assay [1], in assay [2] and in assay [3] was “inactive” throughout.
In the case of `CCc1ccc(C(c2ccc(CC)cc2)C(Cl)Cl)cc1`, in assay [1], the Potency is 40.6 µM (active). Besides, the Potency result in assay [2] and in assay [3] was “inactive” in each case.
With `BrC1CCC(Br)C(Br)CCC(Br)C(Br)CCC1Br` (stereo not drawn), in assay [1], the Potency entry is “inactive”. The Potency in assay [2] is 15.4 µM (active); in assay [3], 1.41 µM (active) and 1.51 µM (active).
For the compound `CC(=O)OCCOCCOCCOC(C)=O`, the Potency result in assay [1], in assay [2] and in assay [3] was “inactive” throughout.
Take `CCCNC(C)C(=O)Nc1ccccc1C` (stereo not drawn): the Potency entry in assay [1], in assay [2] and in assay [3] was “inactive” in each case.
Take `CC(=O)Nc1ccc(C(=O)CCl)cc1`: in assay [1], the Potency is 31.7 µM (active). Besides, the Potency result in assay [2] and in assay [3] was “inactive” in each case.
With `Cc1cc(Cc2cc(C)cc(C(C)(C)C)c2O)c(O)c(C(C)(C)C)c1`, the Potency was 25.3 µM (active) in assay [1]; 39.1 µM (active) in assay [2]; 5.67 µM (active) and 8.94 µM (active) in assay [3].
For `NCCO`, the Potency in assay [1] was 9.47 µM (active). Moreover, the Potency result in assay [2] and in assay [3] was “inactive” each time.
As for `COc1ccc(COC(C)=O)cc1`, the Potency in assay [1] was 28.8 µM (active) and 44.8 µM (active). Further, the Potency result in assay [2] and in assay [3] was “inactive” each time.
Consider `CCCCC/C=C/CC1CC(=O)OC1=O` (stereo not drawn), for which, in assay [1], the Potency is 28.3 µM (active). The Potency entry in assay [2] and in assay [3] was “inactive” throughout.
Consider `N[C@@H]1CONC1=O`, for which the Potency result in assay [1], in assay [2] and in assay [3] was “inactive” each time.
As to `O=C(Nc1ccccc1SSc1ccccc1NC(=O)c1ccccc1)c1ccccc1`, the Potency was 8.01 µM (active) and 8.94 µM (active) in assay [1]; 2.01 µM (active) and 5.03 µM (active) in assay [3]. Further, the Potency result in assay [2] was “inactive”.
As for `c1ccc2c(c1)-c1cccc3c1c-2cc1ccccc13`, in assay [1], the Potency is 694 nM (active) and 1 µM (active). For the same compound, the Potency result in assay [2] and in assay [3] was “inactive” each time.
Regarding `CCCCOCCOC(=O)c1ccccc1C(=O)OCCOCCCC`, the Potency in assay [1] was 19.6 µM (active) and 15.9 µM (active); in assay [3], 12.4 µM (active) and 17.8 µM (active). For the same compound, the Potency entry in assay [2] was “inactive”.
Regarding `OCCN1CCNCC1`, the Potency result in assay [1], in assay [2] and in assay [3] was “inactive” throughout.
For `CCn1c2ccccc2c2cc(N)ccc21`, the Potency in assay [1] is 626 nM (active) and 2.24 µM (active) and 5.03 µM (active); in assay [3], 1.77 µM (active) and 5.64 µM (active) and 31.7 µM (active). For the same compound, in assay [2], the Potency entry is “inactive”.
As to `Cc1cc(OCCOCC[N+](C)(C)Cc2ccccc2)ccc1C(C)(C)CC(C)(C)C`, the Potency result in assay [1] and in assay [3] was “inactive” each time. Further, the Potency in assay [2] was 688 nM (active) and 756 nM (active).
Regarding `CCOc1ccccc1C(N)=O`, the Potency in assay [1] was 31.8 µM (active) and 17.4 µM (active). Also, the Potency entry in assay [2] and in assay [3] was “inactive” in each case.
In the case of `CCCOC(=O)c1cc(O)c(O)c(O)c1`, in assay [1], the Potency was 39.7 µM (active) and 39.9 µM (active). Also, the Potency result in assay [2] and in assay [3] was “inactive” in each case.
As for `CC(C(O)c1ccc(O)cc1)N1CCC(Cc2ccccc2)CC1` (stereo not drawn), the Potency entry in assay [1] and in assay [3] was “inactive” throughout. Besides, in assay [2], the Potency was 6.01 µM (active).
In the case of `CC(=O)CC(=O)Nc1ccc2[nH]c(=O)[nH]c2c1`, the Potency in assay [1] is 39.9 µM (active). The Potency entry in assay [2] and in assay [3] was “inactive” in each case.
With `C[N+]1([O-])CCOCC1`, the Potency in assay [1] is 31.6 µM (active). In addition, the Potency entry in assay [2] and in assay [3] was “inactive” in each case.
For `CC(C)C(=O)c1c(C(C)C)nn2ccccc12`, the Potency in assay [1] is 2.57 µM (active). The Potency entry in assay [2] and in assay [3] was “inactive” each time.
`C=C(C)C(=O)O`: the Potency entry in assay [1], in assay [2] and in assay [3] was “inactive” in each case.
For the compound `Cc1occc(=O)c1OC(=O)C(C)C`, the Potency entry in assay [1], in assay [2] and in assay [3] was “inactive” throughout.
For the compound `[Cl][In]([Cl])[Cl]`, the Potency in assay [1] was 37.7 µM (active). For the same compound, the Potency result in assay [2] and in assay [3] was “inactive” each time.
For `COC(=O)/C=C/c1ccccc1`, in assay [1], the Potency was 15.9 µM (active) and 28.3 µM (active). Moreover, the Potency entry in assay [2] and in assay [3] was “inactive” in each case.
As to `O=C(O)c1cn(-c2ccc(F)cc2)c2cc(N3CCNCC3)c(F)cc2c1=O`, the Potency result in assay [1], in assay [2] and in assay [3] was “inactive” throughout.
For `CCN(CC)c1ccc2c(C)cc(=O)oc2c1`, the Potency in assay [1] was 2.02 µM (active) and 2.83 µM (active); in assay [3], 20.2 µM (active) and 31.7 µM (active). The Potency result in assay [2] was “inactive”.
